Screening results from PubChem BioAssay.
Rows were chosen to be rich in hits. Some 6.6% of all compounds tested hit in one or more screens of this group.
NR3A LBD binder = binders of NR3A ligand-binding domain, primary screen, biophysical, differential scanning fluorimetry, uHTS | Glutamate receptor ionotropic, NMDA 3A (GRIN3A) ligand-binding domain | NR3A LBD differential scanning fluorimetry, Tm shift; 0% = protein alone, 100% = glycine-bound protein | Tm shift relative to glycine control, % at 25 µM | 2.5% of 340,000 active | AID 1259313, 2017;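 active = melting temperature shift of at least 10% of the positive control shift, at one fixed dose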
MPTP inh = mitochondrial permeability transition pore inhibitors, primary screen, biochemical, isolated mouse mitochondria, absorbance; Ca2+ swelling absorbance, 30 min; 1.4% of 360,000 active; AID 602449, 2012; inhibition, % at 10 µM;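 active = inhibition of 50% or more, scaled per plate between neutral and stimulator controls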;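 note: 0% = DMSO wells given calcium and 100% = 1 mM EGTA wells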
CSC inhib = cancer stem cell viability inhibitors, primary screen, luminescence; cancer stem cell-like cells viability; inhibition, % at 7.5 µM; 1.1% of 300,000 active; in the data active = inhibition above about 75%; tested in HMLE shEcad cells
Mdm2-MdmX inh = inhibitors of human Mdm2-MdmX association, primary screen, cell-based, luminescence, split luciferase, SaOS-2, uHTS | inhibition, % at 8 µM | Protein Mdm4 (Homo sapiens) + E3 ubiquitin-protein ligase Mdm2 (Homo sapiens), … | SaOS-2 split-luciferase Mdm2/MdmX complementation | 3% of 330,000 active | AID 485346, 2010;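 active = inhibition of at least 50% at 8 µM in the primary screen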
Target sequence (O15151 whole entry, looked up): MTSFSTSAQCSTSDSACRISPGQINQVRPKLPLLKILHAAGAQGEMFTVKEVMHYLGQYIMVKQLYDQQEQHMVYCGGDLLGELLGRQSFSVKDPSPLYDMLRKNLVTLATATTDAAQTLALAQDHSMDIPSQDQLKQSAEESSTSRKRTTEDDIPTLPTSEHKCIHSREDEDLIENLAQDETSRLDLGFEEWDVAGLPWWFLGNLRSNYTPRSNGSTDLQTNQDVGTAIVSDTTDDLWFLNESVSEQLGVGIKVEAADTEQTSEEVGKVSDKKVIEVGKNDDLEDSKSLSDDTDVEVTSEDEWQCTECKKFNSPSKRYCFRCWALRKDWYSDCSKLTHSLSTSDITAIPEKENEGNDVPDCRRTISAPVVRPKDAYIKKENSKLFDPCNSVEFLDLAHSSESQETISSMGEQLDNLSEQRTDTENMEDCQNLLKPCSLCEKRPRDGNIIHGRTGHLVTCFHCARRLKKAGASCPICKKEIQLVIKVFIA
Target sequence (Q00987 whole entry, looked up): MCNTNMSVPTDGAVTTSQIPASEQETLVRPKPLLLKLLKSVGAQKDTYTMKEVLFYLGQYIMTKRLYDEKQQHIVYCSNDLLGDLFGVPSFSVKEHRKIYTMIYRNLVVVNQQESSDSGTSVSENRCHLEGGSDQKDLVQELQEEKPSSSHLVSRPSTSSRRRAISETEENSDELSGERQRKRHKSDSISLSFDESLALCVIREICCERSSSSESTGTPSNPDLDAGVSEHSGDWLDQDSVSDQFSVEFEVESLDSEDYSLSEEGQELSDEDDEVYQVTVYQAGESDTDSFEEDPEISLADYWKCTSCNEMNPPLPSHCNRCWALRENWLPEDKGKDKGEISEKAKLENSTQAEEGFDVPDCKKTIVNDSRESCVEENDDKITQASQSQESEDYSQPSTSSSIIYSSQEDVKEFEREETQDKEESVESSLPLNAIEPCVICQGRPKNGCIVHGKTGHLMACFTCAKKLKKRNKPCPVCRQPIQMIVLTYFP
Gli-Sufu block = Gli-Sufu pathway antagonists, primary screen, luciferase luminescence, Sufu-KO-LIGHT cells, uHTS. Sufu-KO-LIGHT fibroblasts, Gli luciferase reporter luminescence. inhibition, % at 5 µM. 0.74% of 340,000 active. AID 588413, 2011;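 active = inhibition above about 55%, limit read from the data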;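 note: 0% = DMSO-treated cells and 100% = wells with medium but no cells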
Beta apoptosis = inhibitors of cytokine-induced beta cell apoptosis, primary screen, luminescence; AID 435005, 2010; INS-1E cytokine-induced death, ATP luminescence, 48 h; percent of positive-control rescue, neutral wells zero; protection from apoptosis, % (no concentration beside the values); 0.8% of 300,000 active;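 active = Every replicate reaches about 75%, or at least half do and their mean reaches it too, limit read from the data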;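 note: 0% = cytokine-treated negative control wells and 100% = positive control rescue; higher means more ATP so stronger rescue from cytokine killing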
Mdm2-MdmX conf = Mdm2-MdmX complex disruptors, retested hits, confirmation, luminescence, single concentration; shares compounds with Mdm2-MdmX inh; Mdm2-MdmX binding, luminescent assay; inhibition, % at 8 µM; 55% of 10,000 active; AID 489028, 2010; in the data active = inhibition above about 40%
FLuc counter = full-length luciferase signal inhibition, confirmation, counter-screen for Mdm2/MdmX interaction inhibitor project, cell-based, single concentration, SaOS-2 | 77% of 6,200 active | shares compounds with Mdm2-MdmX inh | AID 504607, 2011 | SaOS-2 full-length luciferase counterscreen, luminescence | inhibition, % at 8 µM;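 active = mean inhibition at 8 µM reaching about 37%, which flags the compound as non-specific, limit read from the data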;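 note: p53-null SaOS-2 cells with luciferase driven by a doxycycline-inducible promoter; compound on cells about two nights before reading with doxycycline added after day one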
MPTP counter = fluorescence retest of MPTP screen hits in isolated mitochondria, single concentration | inhibition, % at 10 µM | 78% of 5,000 active | shares compounds with MPTP inh | membrane potential, Rhodamine 123 fluorescence | AID 624504, 2012; in the data active = inhibition above about 22%;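 note: 0% = DMSO vehicle and 100% = positive control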
MPTP swell DR = mitochondrial permeability transition pore inhibitors, dose response, biochemical, absorbance, uHTS hits; IC50, µM; 58% of 780 active; shares compounds with MPTP inh; isolated mitochondria swelling; AID 651561, 2012; in the data active = IC50 below about 20 µM
MPTP cs DR = fluorescent counter-screen in isolated mitochondria, dose response, counter-screen for MPTP inhibitor project, biochemical, fluorescence, uHTS hits. shares compounds with MPTP inh. isolated mitochondria counterscreen, fluorescence read-out. IC50, µM. 49% of 780 active. AID 651564, 2012; in the data active = IC50 below about 80 µM
Active calls of the source: *; ? = inconclusive; · = no result given; + = active, no number.

SMILES | NR3A LBD binder | MPTP inh | CSC inhib | Mdm2-MdmX inh | Gli-Sufu block | Beta apoptosis | Mdm2-MdmX conf | FLuc counter | MPTP counter | others
NC(c1cccc(F)c1)c1nc(-c2ccc(Cl)cc2)cs1 (centres undefined) | · | 2 | · | · | · | · | · | · | ·
O=C1c2cccnc2C(=O)N1CO | -3 | -1 | -12 | 24 | 4 | -2 | · | · | ·
O=C(N/N=C/c1ccccc1)c1[nH]c2ccc(Br)cc2c1-c1ccccc1 | 27* | 86* | 46 | 63* | 46 | 10 | 67* | 83* | 90*
NC(=O)c1cc(S(=O)(=O)N2CCOCC2)ccc1Sc1ccccc1N | -3 | -2 | · | 11 | 4 | · | · | · | ·
O=C(/C=C/c1cccc(C(F)(F)F)c1)Nc1cccc(C(F)(F)F)c1 | 14* | 87* | 33 | 91* | 2 | -6 | 31 | 57* | 85*
O=[N+]([O-])c1cccc(NC(=S)N2CCc3ccccc32)c1 | -5 | 1 | 3 | 8 | -29 | -2 | · | · | ·
CCN(C[C@H]1N[C@@](Cc2ccccc2)(C(=O)OC)[C@H]2C(=O)N(Cc3ccccc3)C(=O)[C@@H]12)C(=O)Nc1ccc(Cl)cc1 | 17* | 63* | 61 | 66* | -26 | 18 | 48* | 56* | 100*
COc1cc(CNC2CCCC2)cc(Cl)c1OCc1ccccc1Cl | -1 | 82* | 80* | 52* | -1 | ? | 35 | · | -11
CC1(C)CC(NC(=O)c2ccc(Cl)c(S(=O)(=O)N(Cc3ccccc3)c3ccccc3)c2)CC(C)(C)N1 | 3 | 97* | -4 | 99* | 17 | · | 93* | 48* | -20
Cn1cccc1/C=N\NC(=O)c1cncc(Br)c1 | 1 | 1 | -12 | -2 | 18 | -5 | · | · | ·
COc1cc(CN2CC(=O)N(c3cccc(Cl)c3C)C2=S)cc(OC)c1OC | 3 | 4 | 12 | 14 | 15 | 4 | · | · | ·
C1CCC(C(CC2CCCCN2)C2CCCCC2)CC1 (centres undefined) | -2 | 82* | 99* | 100* | 1 | 90* | 99* | 24 | -10
Cc1nonc1NC(=O)CSc1nc(C23CC4CC(CC(C4)C2)C3)nc2ccccc12 | 18* | 79* | 29 | 52* | 1 | 10 | 23 | · | 72*
CCOC(=O)c1c(-c2ccccc2)csc1NC(=S)N(CC)CC | -1 | 3 | · | · | -2 | · | · | · | ·
O=[N+]([O-])c1cc(C(F)(F)F)ccc1NCCNC(=S)Nc1ccc(Cl)cc1 | 15* | 94* | 106* | 89* | -3 | 36 | 27 | · | 70*
O=C(NC(=S)Nc1ccc(CN2CCOCC2)cc1)c1ccc(-c2ccc(Br)cc2)o1 | -2 | · | -5 | 39 | 7 | -6 | · | · | ·
COc1ccc(NC(=O)Nc2cccc3c2O[C@H](CN(C)S(=O)(=O)c2ccc(OC)cc2)[C@@H](C)CN([C@H](C)CO)C3=O)cc1 | 0 | 0 | -26 | 28 | -5 | -6 | · | · | ·
O=c1[nH]c(=O)n(Cc2ccco2)c2c1C(C(F)(F)F)(C(F)(F)F)N=C(CCC1CCCCC1)N2 | 3 | 70* | 23 | 62* | -3 | · | 88* | 40* | 90*
COCOc1ccc(-c2oc3c(C/C=C(\C)CCC=C(C)C)ccc(O)c3c(=O)c2OCOC)c(OCOC)c1 | -1 | 0 | -6 | 1 | 11 | 0 | · | · | ·
CN1CCN(CCOC2Cc3ccccc3Sc3ccc(Cl)cc32)CC1 (centres undefined) | -4 | 90* | -6 | 60* | 10 | -2 | 27 | · | -11 | MPTP swell DR=6.5*;MPTP cs DR=>80
COc1cc(/C=N/Nc2snc(SC)c2C#N)cc(OC)c1OC | -1 | 73* | -17 | 70* | 35 | 35 | 73* | 43* | 75*
O=C(Nc1cccc(S(=O)(=O)N2CCCCC2)c1)c1ccccc1NS(=O)(=O)c1ccc(F)cc1 | 18* | 96* | 50 | 89* | -24 | 52 | 71* | 111* | 81*
O=S(=O)(Nc1nc2ccccc2nc1Nc1ccc(N2CCOCC2)cc1)c1cc(Cl)ccc1Cl | 20* | 86* | 86* | 68* | 29 | 84* | 30 | 73* | 77*
COc1ccc(-c2nnn(Cc3ccccc3)n2)cc1 | 0 | 0 | 4 | -75 | -25 | · | · | · | ·
O=C(NCc1ccccc1Cl)c1csc([C@@H]2O[C@H](CO)[C@H](O)[C@H](O)[C@H]2O)n1 | · | 0 | · | · | · | · | · | · | ·
CC(C)(C)C(=O)NC(=S)NNC(=O)c1ccc(-c2ccccc2)cc1 | -9 | 94* | 91* | 57* | 29 | 76* | 46* | 29 | 23*
Cc1cc2oc3cc(NCCC4CCCN4C)ccc3c(=O)c2cc1C (centres undefined) | -10 | 94* | 103* | 82* | -18 | 11 | -31 | · | -23
Cc1cc(S(=O)(=O)Nc2nc(CN3CCOCC3)nc3sc4c(c23)CCC4)ccc1F | -2 | 0 | 21 | 40 | -19 | 27 | · | · | ·
Oc1ccc2ccccc2c1N=Nc1ccccc1F | 7 | 2 | 39 | -9 | 11 | 0 | · | · | ·
